Holding throughout (experiment): NCI-60 one-dose screen, 48 h (100 = growth as untreated, 0 = no growth, -100 = all killed)
In one assay the test system is NCI-H23 lung. The settings on record: 10 µM unless noted.
The subject of a further assay is NCI-H226 lung. The note with it: 10 µM unless noted.
In another assay the test system is NCI-H322M lung. The settings on record: 10 µM unless noted.
The next assay relates to HOP-62 NSCLC. The note with it: 10 µM unless noted.
The next assay has as its system HOP-92 NSCLC. The note with it: 10 µM.
A further assay concerns NCI-H522 lung. The note with it: 10 µM.
The test system of the next assay is A549/ATCC NSCLC. The note with it: 10 µM unless noted.
The next assay deals with 786-0 renal. The note with it: 10 µM unless noted.
The next assay relates to COLO 205 colon. The note with it: 10 µM unless noted.
The test system of another assay is DU-145 prostate. The note with it: 10 µM unless noted.
For a further assay, the system named is K-562 leukemia. The settings on record: 10 µM unless noted.
The test system of a further assay is MALME-3M melanoma. The settings on record: 10 µM unless noted.
The subject of another assay is MDA-MB-231 breast. The settings on record: 10 µM unless noted.
The subject of the next assay is RXF 393 renal. The note with it: 10 µM unless noted.
A further assay has as its system SF-268 CNS. The settings on record: 10 µM unless noted.
The next assay deals with SF-295 CNS. The settings on record: 10 µM unless noted.
The subject of the next assay is SF-539 CNS. The note with it: 10 µM unless noted.
The next assay concerns UACC-257 melanoma. The settings on record: 10 µM unless noted.
For the next assay, the system named is M14 melanoma. The settings on record: 10 µM unless noted.
The subject of the next assay is NCI-H460 lung. The settings on record: 10 µM unless noted.

Structures are written as SMILES. This is part of a sample that, as a whole, favours compounds with a hit. Of some 83,000 tested, about 20% had one in any assay.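 In brief: 96-well plates, 48 h treatment, single concentration, percent growth endpoint.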 A number with no mark means an inactive call. Activity calls are given as the source filed them. Rule for the calls: active = growth percent below 10; inactive = the rest.

With `COc1ccc(CNCCCN2C(=O)c3ccc4c5c(ccc(c35)C2=O)C(=O)N(CCCNCc2ccc(OC)c(OC)c2OC)C4=O)c(OC)c1OC`, the growth was -74.8% (active) with NCI-H23 lung; -64.7% (active) in the assay on NCI-H226 lung; -60.5% (active) with NCI-H322M lung; -44.3% (active) in the assay on HOP-62 NSCLC; -43.5% (active) in the assay with HOP-92 NSCLC; -88.6% (active) in the assay on NCI-H522 lung. In addition, the growth is -89.4% (active) in the assay with A549/ATCC NSCLC; -78.8% (active) in the assay with 786-0 renal; -43.9% (active) in the assay on COLO 205 colon; -96% (active) with DU-145 prostate; -49.1% (active) in the assay on K-562 leukemia; -78.5% (active) in the assay on MALME-3M melanoma. For the same compound, the growth in the assay on MDA-MB-231 breast is -53.1% (active); in the assay with RXF 393 renal, -91.9% (active); with SF-268 CNS, -88.4% (active); in the assay on SF-295 CNS it was -76.8% (active); in the assay on SF-539 CNS, -80.1% (active); in the assay on UACC-257 melanoma, -97.5% (active). Also, the growth in the assay with M14 melanoma is -60.6% (active).
As for `COc1cc(OC)c(/C=C/c2ccc3ccccc3[n+]2C)c(OC)c1`, the growth was 1.71% (active) in the assay on NCI-H23 lung; 26.2% in the assay with NCI-H226 lung; 17.7% with NCI-H322M lung; 28.4% in the assay with HOP-62 NSCLC; 1.55% (active) in the assay with NCI-H460 lung; 18.5% with 786-0 renal. Besides, the growth is -51.5% (active) with COLO 205 colon; 22.3% in the assay on DU-145 prostate; 9.98% (active) in the assay with K-562 leukemia; 3.03% (active) in the assay on MALME-3M melanoma; 28.2% in the assay with MDA-MB-231 breast; 34.5% with RXF 393 renal. Moreover, the growth with SF-268 CNS is 18%; in the assay on SF-295 CNS, -32.7% (active); in the assay with SF-539 CNS, -23.7% (active); with M14 melanoma, 15.9%.
In the case of `COc1ccc(Nc2c3ccccc3nc3ccccc23)cc1`, the growth in the assay on NCI-H23 lung is 36.1%; in the assay on NCI-H226 lung it was 6.97% (active); with NCI-H322M lung it was 43.3%; in the assay on HOP-62 NSCLC, 33.7%; in the assay on NCI-H460 lung, 9.36% (active); in the assay on 786-0 renal it was 43.6%. Further, the growth in the assay with COLO 205 colon was 20.1%; in the assay with DU-145 prostate it was 21.5%; with K-562 leukemia, 12.4%; with MALME-3M melanoma, 42.3%; in the assay with MDA-MB-231 breast, 55.3%; in the assay with RXF 393 renal, 28.1%. Also, the growth in the assay on SF-268 CNS is 35.9%; in the assay on SF-295 CNS, 15.9%; in the assay with SF-539 CNS it was 23.3%; in the assay on M14 melanoma, 48%.
As to `C[n+]1c2ccccc2c(Nc2ccc(NS(=O)(=O)CCCCN=C(N)N)cc2)c2ccc(N)cc21`, the growth is 26% in the assay with NCI-H23 lung; 41% in the assay with NCI-H226 lung; 71.4% with NCI-H322M lung; 32.2% in the assay with HOP-62 NSCLC; 10.9% with NCI-H460 lung; 44.1% in the assay on 786-0 renal. Also, the growth in the assay on COLO 205 colon was 50.4%; with DU-145 prostate, 23.7%; in the assay with K-562 leukemia, 41%; in the assay with MALME-3M melanoma, 32.6%; in the assay on MDA-MB-231 breast, 93.9%; with RXF 393 renal, 71%. For the same compound, the growth with SF-268 CNS was 39.7%; in the assay on SF-295 CNS, 5.07% (active); in the assay on SF-539 CNS, 43%; in the assay with M14 melanoma, 53.2%.
As to `CCCCCCCCCCCCCCCCCC(=O)Nc1ccc(O)cc1`, the growth was 98.7% in the assay with NCI-H23 lung; 102% in the assay on NCI-H226 lung; 97% in the assay on NCI-H322M lung; 91.4% with HOP-62 NSCLC; 100% in the assay on NCI-H460 lung; 79% with 786-0 renal. In addition, the growth in the assay with COLO 205 colon was 93%; with DU-145 prostate it was 103%; with K-562 leukemia, 96.6%; with MALME-3M melanoma, 94.1%; in the assay on MDA-MB-231 breast, 86.3%; with RXF 393 renal, 99.6%. For the same compound, the growth is 84.2% in the assay on SF-268 CNS, 106% in the assay on SF-295 CNS, -16% (active) in the assay with SF-539 CNS and 103% with M14 melanoma.
As to `CC(C)C(=O)c1ccc(Cl)s1`, the growth in the assay with NCI-H23 lung was 103%; in the assay with NCI-H226 lung, 93.2%; in the assay on NCI-H322M lung, 91.5%; in the assay with HOP-62 NSCLC it was 98.1%; in the assay on NCI-H460 lung, 105%; in the assay with 786-0 renal, 102%. Besides, the growth with COLO 205 colon is 109%; in the assay with DU-145 prostate, 106%; with K-562 leukemia, 91.5%; with MALME-3M melanoma it was 82.8%; in the assay with MDA-MB-231 breast, 105%; with RXF 393 renal it was 105%. Also, the growth in the assay on SF-268 CNS is 102%; in the assay on SF-295 CNS, 99.3%; in the assay with SF-539 CNS it was 107%; in the assay with M14 melanoma, 101%.
Turning to `CC[C@@H](C)/C=C(C)/C=C/C(=O)c1c(O)c(-c2ccc(OC(=O)[C@@]34CC[C@@](C)(C(=O)O3)C4(C)C)cc2)cn(O)c1=O`, the growth is 21.8% in the assay with NCI-H23 lung; 36.8% in the assay with NCI-H226 lung; -4.05% (active) with NCI-H322M lung; 21% in the assay with HOP-62 NSCLC; -7.48% (active) with NCI-H460 lung; 43.6% in the assay on A549/ATCC NSCLC. Also, the growth was -31.8% (active) in the assay with 786-0 renal; 112% with COLO 205 colon; 10.8% with DU-145 prostate; 36.7% with MDA-MB-231 breast; 31.6% with RXF 393 renal; -1.52% (active) in the assay on SF-268 CNS. For the same compound, the growth was -9.51% (active) in the assay on SF-295 CNS, 16.7% in the assay on SF-539 CNS, 2.75% (active) in the assay on UACC-257 melanoma and -35.8% (active) with M14 melanoma.
As for `CC(O)CN(CCO)CCN(CCO)CC(C)O` (stereo not drawn), the growth is 111% with NCI-H23 lung; 99.3% in the assay on NCI-H226 lung; 103% in the assay on NCI-H322M lung; 110% in the assay with HOP-62 NSCLC; 109% with NCI-H460 lung; 102% in the assay on A549/ATCC NSCLC. Besides, the growth in the assay with 786-0 renal is 94.6%; in the assay with DU-145 prostate, 106%; in the assay on K-562 leukemia, 107%; in the assay on MALME-3M melanoma it was 106%; in the assay with MDA-MB-231 breast, 115%; in the assay with RXF 393 renal it was 93%. Also, the growth is 107% with SF-268 CNS; 94.2% in the assay with SF-295 CNS; 94.8% in the assay with SF-539 CNS; 108% in the assay with UACC-257 melanoma; 106% in the assay with M14 melanoma.
Consider `O=C(NC(=S)NNC(=S)NNc1ccccc1)c1ccccc1`, for which the growth is 25.9% in the assay with NCI-H23 lung; 40.6% with NCI-H226 lung; 68.2% in the assay on NCI-H322M lung; 43% in the assay on HOP-62 NSCLC; 13.2% with NCI-H460 lung; 67.7% with 786-0 renal. The growth in the assay on COLO 205 colon is 81%; in the assay on DU-145 prostate it was 98%; in the assay with K-562 leukemia, 9.51% (active); in the assay with MALME-3M melanoma, 25.5%; in the assay on MDA-MB-231 breast, 78.2%; in the assay on RXF 393 renal it was 62.8%. Also, the growth in the assay with SF-268 CNS was 59.5%; in the assay with SF-295 CNS, 6.98% (active); in the assay on SF-539 CNS it was 25.5%; in the assay on M14 melanoma, 71.7%.

For the origin of these results see PubChem BioAssay (NCI).
